Most compounds without a hit are left out; they make up all but 19% or so of the library.
LASV entry inh – inhibitors of Lassa virus binding or cell entry; 1.2% of 300,000 active; AID 540256; Potency, µM (top dose mostly 37.9 µM), actives largely listed as inhibitors; Lassa virus pseudotype entry inhibition, cell reporter; calls by dose curve; tested in HEK293 cells; also: nearly all actives have a fitted effect of over 50% in size
Marburg entry inh – Marburg virus entry inhibition; Marburg virus pseudotyped entry inhibition, cell reporter; Potency, µM (doses to about 37.8 µM), most hits filed as inhibitors; 1.8% of 300,000 active; AID 540276; calls by dose curve; tested in HEK293 cells
CHX counter – counter-screen hit for Shiga toxin inhibitors, cycloheximide; cell reporter, cycloheximide protein synthesis inhibition counterscreen; max response, %; 12% of 300,000 active; in the data active = max response mostly above about 13%, no sharp cut-off; inactive = mostly below about 14%; also: read at 38.3 µM for the half of the compounds with a filed dose
Pf growth 48h – inhibits P. falciparum growth in the first generation, 48 h | 5.9% of 310,000 active | P. falciparum luciferase growth in erythrocytes, 48 h | Potency, µM (series often up to 28.7 µM), actives largely listed as inhibitors
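In quantitative HTS format, infected erythrocytes bearing luciferase-reporter parasites were treated for a single generation at 37 C. Luminescence after adding detection reagent served as the growth measure.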
Shiga inhibitor – Shiga toxin inhibition | 9.2% of 290,000 active | inhibition, % at 38.7 µM | Vero cells, Shiga toxin protein synthesis inhibition reporter; in the data active = inhibition mostly above about 28%, no sharp cut-off; inactive = mostly below about 43%
Pf growth 96h – P. falciparum growth inhibition at 96 hours. P. falciparum luciferase reporter growth, 96 h. Potency, µM (highest dose often 28.7 µM), hits mostly inhibitors. 6.9% of 320,000 active. AID 504834
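P. falciparum expressing integrated firefly luciferase grown in erythrocytes (2% hematocrit, 0.05% parasitemia final) with compounds for 96 hours at 37 C, 5% CO2. Growth inhibition read as loss of luminescence after adding luciferase detection reagent.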
Hits are given with their value; - = inactive; ? = inconclusive; . = not tested or not shown. Unless noted, calls follow the shape of the dose curve; as a rule, active = well fitted inhibition curve with a large enough effect; inconclusive = small, poorly fitted or top-dose-only effect, or another doubt; inactive = no such curve, though single readings can be large or run the other way.

SMILES	LASV entry inh	Marburg entry inh	CHX counter	Pf growth 48h	Shiga inhibitor	Pf growth 96h
CCN1CCCC1CNS(=O)(=O)c1cc(Br)cc2c1N(C(=O)C1CC1)CC2 (stereo unspecified)	-	-	-	-	-	-
CCOC(=O)C1CCN(CC(=O)N2C(C)CCCC2C)CC1 (stereo unspecified)	-	-	-	-	-	-
CCn1nc(C(=O)NCC(c2cccs2)N2CCOCC2)c2ccccc2c1=O (stereo unspecified)	?	-	-	?	-	-
Cc1nn(C)c(C(=O)N2CCN(C(=O)c3ccco3)CC2)c1[N+](=O)[O-]	-	-	-	-	-	-
COC(=O)c1ccc(N/C=C\C(=O)c2ccc3c(c2)OCO3)cc1	-	-	18	-	57	-
c1ccc(CSCc2nc3ccccc3[nH]2)cc1	?	?	62	-	74	-
COc1cnc(-c2ccccn2)nc1Oc1cccc(Cl)c1	-	?	-	?	-	2.6µM
CCN(CC)CC(O)CCCCCCCCC(=O)OC (stereo unspecified)	?	-	-	-	-	-
CC(C)(C)c1ccc(C(=O)NC(=S)N2CCOCC2)cc1	.	.	46	-	92	2.6µM
Cc1ccccc1OCC(=O)NCCNC(=O)c1ccccn1	-	-	-	-	-	-
COC(=O)C1=C(c2cccc(OCc3ccccc3)c2)C[C@@H]2CC[C@H]1N2C(=O)NCc1ccc(Cl)cc1	.	.	.	8.28µM	.	?
Cc1ccc(C(=O)CSc2n[nH]c(C)n2)cc1	-	-	30	-	86	-
NC(=O)CN1CCN(CCN2C(=O)c3cccc4cccc(c34)C2=O)CC1	.	.	-	-	-	-
Cc1cccc(-n2ncc3c(N(C)C4CCCCC4)ncnc32)c1	.	.	90.1	-	127.4	-
COc1ccc(O)c(C(=O)c2cnc3onc(C)c3c2)c1	-	-	21	?	-	9.3µM
CCn1c(CC(=O)Nc2cccc(OC)c2)nnc1SCC(=O)N1CCN(c2ccccc2)CC1	-	?	-	-	-	-
Nc1sc2c(c1C(=O)NCCc1ccccc1)CCC2	?	?	-	13.1µM	-	-
Cc1cc(=O)[nH]c2c(C)cc(S(=O)(=O)NCc3ccccc3)cc12	?	-	-	-	-	-
Cc1ccc(C)c(C(=O)CSc2n[nH]c(C)n2)c1	-	-	-	-	-	?
COc1ccc(-c2nc(SCC(=O)NCCc3ccc(OC)c(OC)c3)n[nH]2)cc1	-	.	.	.	.	.
CN(CCc1ccccn1)C(=O)Nc1cc(Cl)cc(Cl)c1	?	-	-	-	-	-
COc1ccc(NC(=O)/C=C/c2ccccc2)cn1	-	-	35	-	86	-
COc1ccc(-n2cnc3sccc3c2=O)cc1	-	-	-	-	-	-
COc1ccc(C(=O)N(CC2CCCO2)C(C(=O)NC2CCCC2)c2ccc(Cl)cc2)cc1OC (stereo unspecified)	-	-	-	12µM	-	6.6µM
Brc1ccc(-c2cnnc(N3CCCC3)n2)cc1	-	?	-	3.29µM	-	?
SMILES	LASV entry inh	Marburg entry inh	CHX counter	Pf growth 48h	Shiga inhibitor	Pf growth 96h
COc1cccc(CNC(=O)C2CCN(S(=O)(=O)N3CCC4(CC3)OCCO4)CC2)c1	-	?	-	-	-	-
COc1ccc(NC(=O)c2csc3c2CCCCC3)cc1	.	-	.	.	.	.
COc1ccc(N/C=C\C(=O)c2ccc3c(c2)OCO3)cc1OC	-	-	67	-	24	4.7µM
COC(=O)c1sccc1NC(=S)N1CCN(C)CC1	.	.	-	?	-	?
CCN(CC)c1ccc([C@H]2[C@@H]3CCCC[C@]3(O)CCN2CC(=O)NCc2ccco2)cc1	-	?	-	10µM	-	?
Oc1ccccc1-c1cc(-c2cccc(F)c2)n[nH]1	?	-	37.3	-	122.0	?
CC(=O)N/C(=C\c1cccc([N+](=O)[O-])c1)C(=O)NC(C)C	-	-	-	-	-	-
COc1ccc2c(=O)c(-c3ccccc3)coc2c1	.	.	52	-	84	-
CN(c1ccccc1)S(=O)(=O)c1ccc(C(=O)OCC(=O)NCc2ccco2)cc1	-	?	-	.	-	-
COCCCN1C(=O)c2ccc(C(=O)NCCc3ccccc3)cc2C1=O	?	?	45	-	95	-
O=C(Nc1ccc2oc(-c3ccncc3)nc2c1)c1ccco1	-	?	27.0	?	-	-
C[C@@H](C(=O)Nc1ccc2ccccc2c1)[C@H]1C[C@]1(C)[C@H](NS(=O)(=O)c1ccccc1)c1ccccc1	-	-	-	1µM	-	?
CC(O)CNCCNCc1c(OCc2ccccc2)ccc2ccccc12 (stereo unspecified)	9.2µM	?	-	1.9µM	-	2.3µM
Cc1ccc(-n2nc3c(c2NC(=O)c2ccc(F)c(F)c2)CS(=O)(=O)C3)cc1	-	-	-	-	-	?
CCc1cc(Cl)c(OC)c(C(=O)NC[C@@H]2CCCN2CC)c1O	.	.	-	.	-	.
Nc1ccccc1Sc1nc2ccccc2[nH]1	.	-	23	?	59	?
O=C1c2cccc3cc([N+](=O)[O-])cc(c23)C(=O)N1CCN1CCCC1	?	3.98µM	-	9.28µM	-	?
Cc1cc(C(=O)COc2ccc(F)cc2Br)c(C)n1C	-	-	30	-	-	-
COc1ccc(Cn2c(N)c(C(=O)NCc3ccco3)c3nc4ccccc4nc32)cc1OC	?	?	-	?	-	3.7µM
CC(C)(C)OC(=O)Cn1c(=O)cnc2ccccc21	-	-	-	.	-	-
COc1ccc(OCCOc2ccccc2[N+](=O)[O-])cc1	-	?	39	-	-	-
CCOC(=O)c1cnc2ccccc2c1Nc1ccc(N2CCOCC2)cc1	-	-	.	.	.	.
Cc1ccc(SCCNCc2ccco2)cc1	.	.	14	-	-	-
CCn1c(=O)cc(OCC(=O)N2CCN(Cc3ccc4c(c3)OCO4)CC2)c2ccccc21	-	-	-	?	-	.
Cc1ccc(/C=C/C(=O)Nc2ccccc2C(N)=O)cc1	?	13µM	45.9	-	63.5	-
SMILES	LASV entry inh	Marburg entry inh	CHX counter	Pf growth 48h	Shiga inhibitor	Pf growth 96h
Cc1ccccc1-c1nc(CS(=O)CC(=O)NC2CC2)c(C)o1 (stereo unspecified)	.	.	-	-	-	-
C=Cc1cc(OC)c2c(c1)c(=O)oc1c2cc(OC)c2c(O)ccc(C3OC(C)C(O)C(C)(O)C3O)c21 (stereo unspecified)	0.4µM	?	.	.	.	.
CCOc1cc(N2CCOCC2)c(OCC)cc1NC(=O)C1CC(=O)N(c2ccc(C)cc2)C1 (stereo unspecified)	.	.	.	?	.	-
Cc1nc2nc(SCC(=O)NCCCN3CCCCCC3)nn2c(C)c1Cc1ccccc1	?	?	-	-	-	-
O=C(O)C1CC=CCC1C(=O)NCc1ccccc1 (stereo unspecified)	-	-	-	-	-	.
CCOC(=O)/C=C/COc1ccccc1[N+](=O)[O-]	-	-	47	-	102	-
C/C(=N\NC(=S)NCCc1ccccc1)c1ccc(C#N)cc1	-	?	-	.	-	?
COc1cc(CN2CC(=O)N(c3ccc(C)c(C)c3)C2=S)cc(OC)c1OC	-	?	-	1µM	-	-
COC(=O)C1=C(c2ccc(OC)c(OC)c2)C[C@@H]2CC[C@H]1N2C(=O)NCc1cccc2ccccc12	.	.	.	0.522µM	.	0.233µM
